Structures are written as SMILES. About 83,000 compounds went through this panel and 20% of them were active in at least one assay; those are over-represented in the sample as a whole.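 Results are percent growth after 48 hours of single-concentration exposure. 100 means growth as in untreated cells, lower positive values show inhibition; negative values down to -100 show cell death.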 A number with no mark means an inactive call. Activity calls are given as the source filed them. Rule for the calls: active = growth percent below 10; inactive = the rest.

The values below come from PubChem BioAssay (NCI).

Some test systems named below: HCT-15 colon; HT29 colon; SNB-75 CNS; SNB-19 CNS; U251 CNS; PC-3 prostate; SK-MEL-5 melanoma; UACC-62 melanoma; LOX IMVI melanoma; SK-MEL-28 melanoma; EKVX NSCLC; SN12C renal; UO-31 renal; TK-10 renal; ACHN renal; CAKI-1 renal; A498 renal; MOLT-4 leukemia; CCRF-CEM leukemia.
Common to all, as to experiment: NCI-60 one-dose screen, 48 h (100 = growth as untreated, 0 = no growth, -100 = all killed)
Conditions in all cases: 10 µM unless noted

On to `COc1ccc(-c2cnc(-c3ccc(Cl)cc3)[nH]2)cc1OC`, for which the growth in the experiment with HCT-15 colon is 100%; with HT29 colon, 97.6%; in the experiment on SNB-75 CNS, 72.8%; in the experiment with SNB-19 CNS it was 96%; in the experiment with U251 CNS, 102%; with PC-3 prostate, 81.3%. Besides, the growth in the experiment on SK-MEL-5 melanoma was 97.4%; in the experiment on UACC-62 melanoma, 94.6%; with LOX IMVI melanoma it was 110%; in the experiment on SK-MEL-28 melanoma, 104%; with EKVX NSCLC, 117%; in the experiment with SN12C renal, 91.6%. For the same compound, the growth in the experiment with UO-31 renal was 95.4%; with TK-10 renal, 139%; with ACHN renal it was 103%; in the experiment on CAKI-1 renal, 121%; in the experiment with A498 renal, 90.6%; in the experiment on MOLT-4 leukemia it was 106%.

Consider `Cc1cccc(C)c1N1C(c2ccccc2)=NNC12C=CC(=O)c1c(O)cccc12` (stereo not drawn), for which the growth in the experiment on HCT-15 colon is 32.8%; with HT29 colon, 89.4%; with SNB-75 CNS, 96.7%; in the experiment with SNB-19 CNS it was 69.7%; with U251 CNS, 40.9%; in the experiment with PC-3 prostate, 38.8%. Besides, the growth is -37.2% (active) with SK-MEL-5 melanoma; 24.5% in the experiment with UACC-62 melanoma; 7.95% (active) in the experiment on LOX IMVI melanoma; 110% with SK-MEL-28 melanoma; 91.3% in the experiment with EKVX NSCLC; 72.5% in the experiment on SN12C renal. In addition, the growth with UO-31 renal was 48.4%; in the experiment on TK-10 renal it was 111%; in the experiment on ACHN renal, 88.6%; in the experiment with CAKI-1 renal, 101%; in the experiment on A498 renal it was 109%; with MOLT-4 leukemia it was 76.9%.

Regarding `Cc1ccc(C(=O)Nc2ccc(CN3CCN(C)CC3)c(C(F)(F)F)c2)cc1C#Cc1cnc2cccnn12`, the growth is -83.1% (active) in the experiment on HCT-15 colon; -69.8% (active) in the experiment with HT29 colon; -99.1% (active) in the experiment on SNB-75 CNS; -98.3% (active) in the experiment on SNB-19 CNS; -98.5% (active) in the experiment on U251 CNS; -64.1% (active) in the experiment with PC-3 prostate. For the same compound, the growth in the experiment on SK-MEL-5 melanoma was -98.8% (active); with UACC-62 melanoma, -89.1% (active); in the experiment on LOX IMVI melanoma, -94% (active); in the experiment on SK-MEL-28 melanoma, -97% (active); with EKVX NSCLC, -84.4% (active); in the experiment on SN12C renal it was -92.8% (active). The growth in the experiment with UO-31 renal was -93.6% (active); in the experiment with TK-10 renal it was -98.7% (active); in the experiment on ACHN renal, -100% (active); in the experiment with CAKI-1 renal it was -99.9% (active); in the experiment with A498 renal, -96.8% (active); in the experiment on MOLT-4 leukemia, -62.3% (active).

Take `O=C(c1ccc(F)c(F)c1Nc1ccc(I)cc1F)N1CC(O)([C@@H]2CCCCN2)C1`: the growth in the experiment with HCT-15 colon is 25.6%; with HT29 colon it was -18.5% (active); with SNB-75 CNS it was 21.7%; with SNB-19 CNS it was 36.4%; with U251 CNS, 15.3%; in the experiment with PC-3 prostate it was 38.6%. In addition, the growth in the experiment with SK-MEL-5 melanoma is -92.9% (active); in the experiment on UACC-62 melanoma it was -5.75% (active); in the experiment with LOX IMVI melanoma it was -84.1% (active); in the experiment with SK-MEL-28 melanoma, -1.76% (active); in the experiment with EKVX NSCLC it was 24.4%; with SN12C renal, 34%. Further, the growth in the experiment on UO-31 renal was -9.6% (active); in the experiment with TK-10 renal, 11.6%; in the experiment with ACHN renal, 18.2%; with CAKI-1 renal, 21.9%; in the experiment with A498 renal, -71.2% (active); in the experiment with CCRF-CEM leukemia, 39.7%. Besides, the growth with MOLT-4 leukemia was 4.19% (active).

Turning to `CS(=O)(=O)N1CCc2c(-c3cnc(N)nc3)nc(N3CCOCC3)nc21`, the growth was 9.65% (active) with HCT-15 colon; 6.31% (active) with HT29 colon; -45.1% (active) in the experiment with SNB-75 CNS; 16.1% in the experiment on SNB-19 CNS; 12.4% with U251 CNS; 10.1% with PC-3 prostate. Besides, the growth with SK-MEL-5 melanoma was -3.03% (active); in the experiment on UACC-62 melanoma it was -41.1% (active); in the experiment on LOX IMVI melanoma, 1.28% (active); in the experiment with SK-MEL-28 melanoma, -15.9% (active); in the experiment on EKVX NSCLC, 10.2%; in the experiment on SN12C renal it was 8.6% (active). Also, the growth is -21.8% (active) in the experiment on UO-31 renal; -21.4% (active) in the experiment with TK-10 renal; 0.427% (active) in the experiment on ACHN renal; -8.15% (active) with CAKI-1 renal; -49.9% (active) in the experiment with A498 renal; 22.2% in the experiment on CCRF-CEM leukemia. Moreover, in the experiment on MOLT-4 leukemia, the growth was 9.81% (active).

As to `C#Cc1cccc(Nc2ncnc3cc(OCCOC)c(OCCOC)cc23)c1`, the growth in the experiment with HCT-15 colon is 39.3%; in the experiment on HT29 colon, 53.2%; in the experiment on SNB-75 CNS, 71.6%; in the experiment on SNB-19 CNS, 79.8%; with U251 CNS, 68.8%; in the experiment on PC-3 prostate it was 73.4%. The growth in the experiment on SK-MEL-5 melanoma was 77.1%; with UACC-62 melanoma, 50.9%; in the experiment on LOX IMVI melanoma, 47.2%; in the experiment on SK-MEL-28 melanoma it was 86.8%; in the experiment with EKVX NSCLC, 39.6%; in the experiment with SN12C renal, 50.5%. Moreover, the growth was 17.3% with UO-31 renal; -6.62% (active) in the experiment with TK-10 renal; 11.3% in the experiment with ACHN renal; 6.29% (active) in the experiment with CAKI-1 renal; 20.2% with A498 renal; 56.1% with MOLT-4 leukemia.

As to `C=CCn1c(=O)c2cnc(Nc3ccc(N4CCN(C)CC4)cc3)nc2n1-c1cccc(C(C)(C)O)n1`, the growth in the experiment on HCT-15 colon is 4.74% (active); in the experiment on HT29 colon, -12.4% (active); in the experiment on SNB-75 CNS, 3.88% (active); with SNB-19 CNS, 26.9%; with U251 CNS, 16.7%; in the experiment on PC-3 prostate, 28.4%. Moreover, the growth in the experiment on SK-MEL-5 melanoma is 18.2%; in the experiment on UACC-62 melanoma it was 42.6%; in the experiment on LOX IMVI melanoma it was 5.87% (active); with SK-MEL-28 melanoma, 64.4%; in the experiment on EKVX NSCLC, 22.5%; in the experiment with SN12C renal, 28.4%. The growth in the experiment on UO-31 renal was 10.5%; with TK-10 renal, 13.8%; in the experiment with ACHN renal it was 25.4%; in the experiment on CAKI-1 renal, 23.3%; in the experiment on A498 renal, -26% (active); in the experiment on MOLT-4 leukemia it was 3.84% (active).
